# About 83,000 compounds went through this panel and 20% of them were active in at least one assay; those are over-represented in the sample as a whole.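 Step 1: grow cells in 96-well plates. Step 2: add test compound at a single concentration. Step 3: incubate 48 h. Step 4: record percent growth.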 The source made the active and inactive calls. How the source made its calls: active means growth percent below 10; inactive means the rest.
# Test system: HL-60(TB) leukemia
# Test: NCI-60 one-dose screen, 48 h (100 = growth as untreated, 0 = no growth, -100 = all killed)
# Settings: 10 µM unless noted
row,SMILES,growth
1,O=C(c1ccc(Br)cc1)C(Br)C(c1ccc(Cl)cc1)C(c1ccccc1)[N+](=O)[O-] (stereo not given),99.3% (inactive)
2,COc1ccc(-n2cc(-c3cc(OC)c(OC)c(OC)c3)n(C(C)=O)c2=O)cc1,126% (inactive)
3,CCOC(=O)C(=O)C=P(c1ccccc1)(c1ccccc1)c1ccccc1,103% (inactive)
4,CC(C)N(CCCC#N)C(C)C,102% (inactive)
5,Oc1ccc(/C=N/Nc2nc3ccccc3s2)c(O)c1,0.859% (active)
6,COc1cc2c(cc1-c1c(C)noc1C)ncc1nc(-c3ccccn3)n([C@H](C)COC(F)F)c12,33.6% (inactive)
7,NNc1ccccc1C(=O)O,49.1% (inactive)
8,O=C(NCc1ccccc1O)c1cccc2ccccc12,66.7% (inactive)
9,O=S(=O)(Oc1ccc(-c2ccc3sccc3c2)cc1)c1ccc(F)cc1,97.1% (inactive)
10,Nc1ccc2c(c1)/C(=N/O)c1cc([N+](=O)[O-])ccc1-2,64.1% (inactive)
11,Cn1c(=O)c2nc(SCc3ccccc3)n(C)c2n(C)c1=O,92.3% (inactive)
12,COc1cc(/C=C/C(=O)c2c(C)n([O-])c3ccc(Cl)cc3[n+]2=O)cc(OC)c1OC,12.7% (inactive)
13,Cc1ccc(/C=C(\C#N)n2nnc3cc(F)c(F)cc32)cc1,-1.91% (active)
14,COc1cc(NC2CCCCC2O)c2nc(-c3ccc(Cl)cc3)ccc2c1 (stereo not given),81.9% (inactive)
15,O=C(O)COc1ccc(Cl)cc1C1CCCCC1,116% (inactive)
16,O=C1Nc2c(ccc(Cl)c2Cl)/C1=C/c1ccc([N+](=O)[O-])cc1,74.1% (inactive)
17,CCOC(=O)c1nc(Nc2ccc(C(C)=O)cc2)sc1C,95.5% (inactive)
18,C#Cc1cccc(Nc2ncnc3ccc(-c4cnc(Cl)c(NS(C)(=O)=O)c4)cc23)c1,-5.77% (active)
19,NC(=S)N/N=C/c1ccc(OC(=O)COc2cc(Cl)c(Cl)cc2Cl)cn1,47.1% (inactive)
20,COc1cc(CCC[P+](c2ccccc2)(c2ccccc2)c2ccccc2)cc2c1OCO2,10.3% (inactive)

row,SMILES,growth
1,CCCCCCCCCCSc1ncnc2nc[nH]c12,73.9% (inactive)
2,C(CCCC1=NCCO1)CCCC1=NCCO1,112% (inactive)
3,Cc1c2c(cn1Cc1ccccc1)CCc1cn(C)nc1-2,63.4% (inactive)
4,CCCCCCc1cc(N=Nc2ccc(S(=O)(=O)Nc3cc(C)nc(C)n3)cc2)c(O)cc1O,94.4% (inactive)
5,O=C(Nc1ccc(N2CCNCC2)cn1)c1[nH]ncc1Nc1ncnc2sc3c(c12)CCC3,74% (inactive)
6,NC(=S)N/N=C(/CCN1CCCC1)CC(C1=C(O)C2=CCCCC2OC1=O)c1ccccc1 (stereo not given),72.9% (inactive)
7,O=C(CO[N+](=O)[O-])Nc1ccc(C(=O)/C=C/c2ccc3c(c2)OCO3)cc1,73.7% (inactive)
8,Cc1ccc(-c2nc([P+](c3ccccc3)(c3ccccc3)c3ccccc3)c(S(=O)(=O)c3ccc(C)cc3)o2)cc1,-14.4% (active)
9,CCCCCCCCCCCCCCCc1ccc(N)c(OC2OC(CO)C(O)C(O)C2O)c1 (stereo not given),23% (inactive)
10,Cc1nn(-c2ccc(-c3ccc(OC(F)(F)F)cc3)cc2)c2nc(Cc3ccccc3)nc(N)c12,88.3% (inactive)
11,Nc1n[nH]c2ccc([C@@H]3Nc4ccc5cn[nH]c5c4[C@H]4C5CCC(C5)[C@@H]34)cc12 (stereo not given in full),-29.2% (active)
12,C#C[C@]1(O)CCC2C3CCc4cc(OC5CCCC5)ccc4C3CC[C@@]21C (stereo not given in full),77% (inactive)
13,O=C(NC1CCCCC1)c1ccc(Nc2ncnc3c2cnn3-c2ccccc2)cc1,106% (inactive)
14,CCOC(=O)C1(N)CCCCC1,110% (inactive)
15,COc1ccc(-c2nc3c(c(C)nn3-c3ccc(F)cc3)c(=O)[nH]2)cc1,70% (inactive)
16,CCN1CCN(c2nc(NNC(=O)c3cccc(OC)c3)nc(N3CCN(C(c4ccccc4)c4ccccc4)CC3)n2)CC1,28.4% (inactive)
17,CCCNC(=O)Oc1ccc(/C(=C(/C)Cc2ccc(OC)cc2)c2ccc(OCCN3CCCC3)cc2)cc1,51.9% (inactive)
18,CC(=O)[C@H]1CC[C@]2(C)[C@@H]1CC[C@@H]1[C@@]3(C)C/C(=C/c4cccnc4)C(=O)C(C)(C)[C@@H]3CC[C@]12C,8.47% (active)
19,CC(=Nc1ccccc1)C1=C(O)C(Cc2ccccc2)NC1=O (stereo not given),-52.3% (active)
20,CC(c1ccc(-n2cccn2)cc1)c1cnc(N2CCc3ccc(C(N)=O)cc3C2)s1 (stereo not given),48.9% (inactive)
